Compounds with a hit are over-represented: about 4.4% of the library has one in this group of screens.
TIM10 inh = growth inhibitors of TIM10 yeast strain. S. cerevisiae TIM10 strain growth, BacTiter-Glo luminescence, 24 h. hit rate 1.4% among 330,000. inhibition, % at 10 µM;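 active = inhibition of 40% or more at the single tested concentration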;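 also: wild-type TIM10 isogenic control strain grown at permissive 25 °C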
tim23-1 inh = tim23-1 yeast growth inhibition; S. cerevisiae tim23-1 growth, BacTiter-Glo luminescence, 24 h; inhibition, % at 20 µM; hit rate 1.3% among 330,000; AID 463212;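 active = growth inhibition of the mutant yeast at or above 50%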;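 also: temperature-sensitive mutant grown at 25 °C; plate controls were DMSO-treated mutant yeast for no effect and medium wells lacking yeast for full effect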
tim10-1 inh = inhibits growth of tim10-1 mutant yeast | inhibition, % at 20 µM | hit rate 2.2% among 330,000 | S. cerevisiae tim10-1 ts strain growth, BacTiter-Glo, 24 h | AID 463190;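 active = inhibition of at least 40%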;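 also: mutant grown at 25 °C; 0% = DMSO wells with yeast and 100% = wells holding no yeast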
Mot1-301 SUMO = SUMOylation pathway inhibition by Mot1-301 growth rescue | growth rescue, % at 18.8 µM | hit rate 1% among 320,000 | S. cerevisiae Mot1-301 growth rescue, ATP luminescence, 38.5C; percent above DMSO median, 100 means doubled | AID 2716;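 active = every valid replicate shows activation above 250% relative to neutral control wells; inactive = the rest, any valid replicate at or below 250%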;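 also: OY570 slx delta 5 strain wells were the positive control but not used for scaling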
PfHsp90 yeast 2 = growth inhibition of yeast expressing Plasmodium Hsp90 | S. cerevisiae expressing PfHsp90, BacTiter-Glo ATP, 48 h; yeast lacking PDR1 and PDR3 efflux regulators | inhibition, % at 9.4 µM | hit rate 0.32% among 310,000 | AID 504621;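 active = every replicate shows inhibition above about 80%, whatever the replicate mean, limit read from the data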;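 also: 0% = DMSO neutral controls and 100% = 20 µM radicicol positive controls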
tim10-1 confirm = tim10-1 yeast growth inhibition, confirmed; shares compounds with tim10-1 inh; S. cerevisiae tim10-1 ts strain growth, BacTiter-Glo, 24 h; inhibition, % at 20 µM; hit rate 56% among 7,400; AID 463213;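 active = inhibition of yeast growth at or above a set limit in either of two repeat tests at 20 µM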;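 also: tim10-1 mutant grown at permissive 25 °C to find synthetic lethal compounds; 0% = DMSO yeast wells and 100% = medium wells without yeast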
tim10 confirm = TIM10 yeast growth inhibition, confirmed; shares compounds with TIM10 inh; S. cerevisiae tim10 strain growth, BacTiter-Glo luminescence, 24 h; inhibition, % at 10 µM; hit rate 63% among 4,600; AID 463215;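 active = inhibition of yeast growth at or above a set limit in either of two replicates at 10 µM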;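 also: this counterscreen used the strain with wild-type TIM10; 0% = yeast with DMSO and 100% = medium wells lacking yeast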
An asterisk follows results filed as active; . = not tested or not shown.

SMILES	TIM10 inh	tim23-1 inh	tim10-1 inh	Mot1-301 SUMO	PfHsp90 yeast 2	tim10-1 confirm	others
O=C(CCN1CCOCC1)NCC(=O)Nc1ccc(Br)cc1C(=O)c1ccccc1	9	18	-4	6	9	.
O=C(NC(=S)N1C[C@H]2C[C@H](C1)c1cccc(=O)n1C2)c1ccc(Cl)cc1Cl	-2	-4	-2	184	8	.
NC(=O)c1ccc(OCCC(O)N2CC=C(c3ccc(F)cc3)CC2)cc1 (stereo not drawn)	-12	-49	-20	-8	-2	.
CCCCn1c(O)c(C(CC)=Nc2ccc(OCC)cc2)c(=O)[nH]c1=O	37	18	27	-45	9	.
CN(C)C(=O)Oc1ccc2c(=O)c(Oc3ccccc3Br)coc2c1	15	29	46*	3	19	13
CN1C(=O)c2ccccc2Sc2ccc(C(=O)N3CCC4(CC3)OCCO4)cc21	28	29	2	-7	.	.
COc1cccc(C2CCN(CC(=O)Nc3cc(Cl)ccc3OC)CC2O)c1 (stereo not drawn)	2	25	41*	-10	-37	4
N#Cc1cc2c(nc1SCC(=O)Nc1cc(Cl)ccc1Cl)C1CCN2CC1	11	21	40*	13	13	23
CC(=NCCC1=CCCCC1)c1c(O)n(-c2ccccc2)c(=O)[nH]c1=O	8	-2	15	3	.	.
CC12CCC(=O)C=C1CCC1C2CCC2(C)C1CCC2(O)CC#N (stereo not drawn)	.	.	.	.	-8	.
CCCC1(CCC)C(=O)NC(=Nc2ccccc2)NC1=O	-9	18	17	-13	-2	.
CC(C)=CCSc1nnc([C@@H](N)Cc2c[nH]c3ccccc23)o1	9	33	45*	-12	-9	32*
COC(=O)C1=C(c2ccc(S(C)(=O)=O)cc2)C[C@@H]2CC[C@H]1N2C(=O)NC(C)C	-5	-4	1	4	-12	.
CC(C(=O)Nc1ccc(Br)cc1C(=O)c1ccccc1)N1CCOCC1 (stereo not drawn)	27	13	41*	-28	-19	25
COc1cccc(Oc2coc3cc(OC(=O)N(C)C)ccc3c2=O)c1	4	11	17	12	-7	.
CCC(c1ccc(C)cc1)N1C(=O)C2C3CCC(O3)C2C1=O (stereo not drawn)	6	15	9	-10	-1	.
COC(=O)C1=C(c2ccc(OC(F)(F)F)cc2)C[C@@H]2CC[C@H]1N2C(=O)NCc1cccc2ccccc12	0	27	17	24	3	.
CCCCC1(CCCC)C(=O)NC(=Nc2cccc(C)c2)NC1=O	10	30	40*	-13	18	26
Brc1ccc2[nH]cc(/C=N/N3CCCCC3)c2c1	18	47	42*	.	-7	22
COc1ccc(CC(C)NCCC(c2ccccc2)c2ccccc2)cc1 (stereo not drawn)	7	-4	-11	4	2	.
Cc1ccccc1-n1c(O)c(C(c2ccncc2)c2c(O)n(-c3ccccc3C)c(=O)[nH]c2=O)c(=O)[nH]c1=O	12	12	-1	-8	-8	.
CC(C)COc1ccc(Cc2c(O)[nH]c(=S)[nH]c2=O)cc1	2	8	18	-3	-8	.
C=CCSc1nc2c(c(-c3ccsc3)c1C#N)CN(C)CC2	24	6	21	-18	4	.
Cn1c(O)c(C(c2ccncc2)c2c(O)n(C)c(=S)n(C)c2=O)c(=O)n(C)c1=S	-17	11	42*	-3	.	14
CC(=O)OC[C@]12CCC(C)=C[C@H]1O[C@@H]1[C@H](O)[C@@H](OC(C)=O)[C@@]2(C)[C@]12CO2	26	26	54*	102	.	49*
SMILES	TIM10 inh	tim23-1 inh	tim10-1 inh	Mot1-301 SUMO	PfHsp90 yeast 2	tim10-1 confirm	others
COc1ccc2c(c1)CC1(CN2C)C(=O)NC(=O)N(CCc2ccccc2)C1=O (stereo not drawn)	-11	22	3	156	-11	.
N[C@@H](Cc1c[nH]c2ccccc12)c1nnc(SCc2ccccc2)o1	33	38	43*	-26	5	47*
C=C(C=O)CC1CC(O)[C@]2(C)OC3CC4OC5C[C@]6(C)O[C@]7(C)CCC8OC9C[C@]%10(C)OC%11C(C)=CC(=O)OC%11CC%10OC9C[C@@H](C)C8OC7CC6O[C@]5(C)CC5OC5C4OC3CC2O1 (stereo partly drawn)	-14	-7	59*	29	-3	29*
COC(=O)C1=C(c2c(C)noc2C)C[C@@H]2CC[C@H]1N2C(=O)NC1Cc2ccccc2C1	-6	-3	-6	17	-5	.
O=C1/C(=C\c2cc3c(cc2Br)OCO3)N2CCC1CC2	28	48	53*	-29	1	38*
CCc1ccccc1NC(=O)CSc1nnc([C@@H](N)Cc2c[nH]c3ccccc23)o1	29	26	23	-1	-2	.
O=C1NC(=O)N(CCC2=CCCCC2)C(=O)/C1=C\c1cccs1	6	23	18	-29	16	.
CCCCn1c(O)c(C(CC)=Nc2ccc(OC)cc2OC)c(=O)[nH]c1=O	21	35	41*	3	-21	16
Oc1c(Cl)c(Cl)c(Cl)c(Cl)c1Cl	39	39	47*	194	23	31*
Cc1ccc(/C=C2/Sc3ccc(C(=O)N4CCC5(CC4)OCCO5)cc3NC2=O)cc1	23	40	47*	12	1	20
CC(C)(C)c1cc([N+](=O)[O-])cc(C(C)(C)C)c1O	25	43	49*	-2	.	44*
CCC(C)N1C(=O)NC(=O)C2(Cc3c(ccc4ccccc34)N(C)C2)C1=O (stereo not drawn)	23	31	45*	17	1	31*
COC/C=C1\CN2C3C[C@@H]1[C@H]1COC4=Nc5cc(OC)c(OC)c(OC)c5[C@@]43C[C@@H]12	-8	7	3	9	3	.
COc1ccc(N2C(=O)NC(=O)/C(=C\c3ccc([N+](=O)[O-])s3)C2=O)cc1	81*	43	68*	-19	23	71*	tim10 confirm=38*
Clc1ccc(C[n+]2c(-c3ccccc3)cc(-c3ccccc3)cc2-c2ccccc2)cc1	37	31	45*	-33	18	38*
O=C1NC(=O)N(CCc2ccc(F)cc2)C(=O)/C1=C/c1cccs1	1	44	52*	-20	.	-6
COc1cccc(CC(=O)N2CCN(Cc3cccc(Cl)c3)CC2)c1	18	35	29	-13	11	.
Cc1cc(-c2ccccc2)cc(-c2ccccc2)[n+]1CCc1ccccc1	15	-4	14	67	3	.
